TGFb inhibitor = blocks TGF-b signaling; HepG2 CAGA-GFP TGF-b/SMAD3 reporter, GFP fluorescence, 18 h; TGF-beta stimulated, 500 pg/mL final; Potency, µM (series often up to 46.1 µM), without a hit: top-dose activity, negative = inhibition, hits mostly inhibitors; 410,000 tested, 1.2% active; AID 588855; note: potency is the fitted concentration of half-maximal effect; % is set by controls: 0 for no effect and ±100 for the full control effect; nearly all actives have a fitted effect of over 65% in size
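Cell-based qHTS in HEPG2 carrying a CAGA-GFP Smad reporter; compounds added before 500 pg/mL final TGF-beta, 18 h incubation at 37 degrees C, GFP fluorescence quantified per cell by imaging cytometry.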
IL1B secr inh = inflammasome signaling inhibition, IL-1 beta readout; THP-1 LPS/ATP IL-1B secretion, AlphaLISA, 16 h; hits give low values; 360,000 tested, 4.7% active; activity change, % at 57.5 µM; in the data active = activity change below about -50%; inconclusive = mostly about -30% to -49%; note: % is set by controls: 0 for no effect and ±100 for the full control effect
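Secreted IL-1B measured by AlphaLISA bead assay after 16 h compound exposure of THP-1 cells; compounds (final up to 57.5 uM) added 1 h before LPS (250 ng/mL) and ATP (1.25 mM) stimulation; lower signal means less secretion.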
TDP1 inh = TDP1 (human) enzyme inhibition; Q9NUW8; recombinant TDP1, AlphaScreen DNA substrate cleavage; Potency, µM (highest dose often 130 µM), inactives show at the top dose activity change, negative = inhibition, usual class: inhibitors; 350,000 tested, 0.28% active; AID 485290; note: potency is the fitted concentration of half-maximal effect; % is set by controls: 0 for no effect and ±100 for the full control effect; nearly all actives have a fitted effect of over 40% in size
Target sequence (Q9NUW8 whole entry, looked up): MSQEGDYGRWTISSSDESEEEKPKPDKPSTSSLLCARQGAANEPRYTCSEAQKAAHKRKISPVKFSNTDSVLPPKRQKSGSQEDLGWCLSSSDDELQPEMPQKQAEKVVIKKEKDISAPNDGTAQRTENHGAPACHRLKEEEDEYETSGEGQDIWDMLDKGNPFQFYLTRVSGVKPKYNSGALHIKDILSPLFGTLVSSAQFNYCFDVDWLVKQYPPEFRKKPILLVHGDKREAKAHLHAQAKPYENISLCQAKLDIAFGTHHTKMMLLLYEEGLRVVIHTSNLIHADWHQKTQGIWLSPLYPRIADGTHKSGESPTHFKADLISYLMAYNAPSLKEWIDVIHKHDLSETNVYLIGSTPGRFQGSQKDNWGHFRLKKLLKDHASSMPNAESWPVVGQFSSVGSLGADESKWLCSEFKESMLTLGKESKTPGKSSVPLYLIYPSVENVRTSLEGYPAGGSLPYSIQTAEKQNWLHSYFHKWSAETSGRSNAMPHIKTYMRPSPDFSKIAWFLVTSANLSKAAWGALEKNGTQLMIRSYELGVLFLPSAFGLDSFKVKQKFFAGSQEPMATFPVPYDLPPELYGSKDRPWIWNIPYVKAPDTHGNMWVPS
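Signal: AlphaScreen proximity between streptavidin donor and anti-FITC acceptor beads on intact substrate. Reaction: Tdp1 1 nM, substrate 15 nM final, 5 min RT after 15 min compound preincubation.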
DT40 TDP1 CPT = DT40-hTDP1 cell growth loss with CPT | Potency, µM (highest dose often 46.2 µM), for inactives: at the highest dose activity change, negative = growth inhibition, hits mostly inhibitors | 420,000 tested, 12% active | chicken DT40 Tdp1-/-;hTDP1 cells + 20 nM CPT, ATP luminescence, 48 h | AID 686979; note: potency is the fitted concentration of half-maximal effect; % is set by controls: 0 for no effect and ±100 for the full control effect; nearly all actives have a fitted effect of over 55% in size
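Cell growth measured by CellTiter-Glo luminescence after a minimum 48 h, 37 C compound exposure with 20 nM CPT in Tdp1-knockout DT40 cells stably expressing hTDP1, seeded 400/well; qHTS titration format.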
HepG2 tox = HepG2 cytotoxicity, counter-screen for TGF-b inhibitors. HepG2 CAGA-GFP viability, ATP luminescence, 18 h. Potency, µM (top dose mostly 46.1 µM), inactives show at the highest dose activity change, negative = cytotoxicity, most hits filed as cytotoxic. 410,000 tested, 0.76% active; note: potency is the fitted concentration of half-maximal effect
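HepG2 CAGA-GFP cells (1000/well, DMEM with 1% FBS) received compound, then TGF-beta at 500 pg/mL final, and were incubated 18 hours at 37 degrees C. Viability was read by CellTiter-Glo luminescence. Media-only wells were set as complete cell-killing and DMSO as no toxicity.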
TDP1 cell noCPT = qHTS for Inhibitors of human tyrosyl-DNA phosphodiesterase 1 (TDP1): qHTS in cells in absence of CPT | DT40 Tdp1-/- hTDP1 cells, no CPT, ATP luminescence, 48 h | Potency, µM (series often up to 46.2 µM), without a hit: at the top dose activity change, negative = growth inhibition, hits mostly inhibitors | 420,000 tested, 15% active | AID 686978, 2013; note: potency is the fitted concentration of half-maximal effect; % is set by controls: 0 for no effect and ±100 for the full control effect; nearly all actives have a fitted effect of over 55% in size
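Seeded 400 DT40-hTDP1 cells/well (vehicle DMSO, no 20 nM CPT); pinned compounds; ≥48 hr at 37 °C; CellTiter-Glo luminescence as viability measure.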
* marks the source's active call; other numbers are inactive results; ? = inconclusive; nt = no result given; [ ] = dose if it differs, or a comment. Hits are enriched below; roughly 19% of the tested compounds scored in any of these assays. Unless noted, calls come from the whole dose curve; as a rule, active = well fitted curve in the direction sought with a large enough effect; inconclusive = small, poorly fitted or top-dose-only effect, or another doubt; inactive = no such curve, though single readings can be large; an effect the other way counts as inactive or inconclusive.

SMILES	TGFb inhibitor	IL1B secr inh	TDP1 inh	DT40 TDP1 CPT	HepG2 tox	TDP1 cell noCPT
COc1ccc(C(C(=O)NCc2ccccc2)n2c(-c3ccccn3)nc3ccccc32)cc1 (centres undefined)	nt	-15.7	nt	16.4µM*	nt	?
COc1cccc(NC(=O)C(Cc2ccccc2)n2cccc2)c1 (centres undefined)	?	-73.0*	7.7%	-21.0%	-6.0%	-23.3%
CCN1CCN(C(c2cccs2)C(C)NS(=O)(=O)c2ccc(Br)cc2)CC1 (centres undefined)	2.5%	-4.4	-3.9%	?	-3.3%	25.9µM*
CC[C@@H](C)CN1C(=O)N[C@@H](c2ccccc2)C(C(=O)OC)=C1C	nt	nt	-3.5%[12.3 µM]	nt	nt	nt
CN(Cc1ccccc1)C(=O)c1cccc(NC(=O)Cc2cccc([N+](=O)[O-])c2)c1	?	?	3.1%	?	-13.3%	23.1µM*
Cc1ccc(/C=C/C2=C[C@]3(C)C[C@]2(C)[C@H](c2ccc(C)cc2)CC3=O)cc1	nt	nt	4.4%	nt	nt	nt
O=C1CCSc2ccc(Cl)cc2N1Cc1cccc(Cl)c1	-22.8%	13.0	-1.1%	?	5.0%	20.6µM*
O=Cc1ccc(O)c(O)c1	-2.1%	-57.1*	-4.8%	-0.9%	-17.2%	-7.0%
Cc1c(C(=O)Nc2cccc(C(F)(F)F)c2)sc2nc3n(c(=O)c12)CCC3	?	nt	2.6%	23.1µM*	-42.1%	23.1µM*
O=S(=O)(c1ccc(Cl)cc1)N1CCN(c2nc(-c3ccc(F)cc3)nc3cc(Cl)ccc23)CC1	25.5%	nt	0.4%	nt	4.9%	nt
COc1ccc(C(=O)CC(=O)C(=O)Nc2ccc(C)c(C)c2)cc1	-0.6%	3.0	nt	20.6µM*	-5.6%	20.6µM*
CC(C)CNC(=O)CSc1nc(-c2cccs2)cc(C(F)(F)F)n1	0.9%	-1.3	0.1%[56.1 µM]	?	-20.7%	?
O=C1N=C(N2CCCCC2)S/C1=C\c1ccc(Br)cc1	0.0%	-14.4	nt	-22.5%	-8.7%	?
CC(Sc1n[nH]c(N)n1)C(=O)NC1CCCCC1C (centres undefined)	7.4%	9.5	4.7%	-14.7%	2.1%	8.8%
Cc1ccc(C(=O)NCC(=O)OCn2nnc3ccccc3c2=O)cc1	13.8%	-2.0	0.0%	6.0%	8.3%	-3.0%
O=C(C[C@H]1CC[C@@H]2[C@H](COC[C@@H](O)CN2Cc2cccc(F)c2)O1)NCC1CCCCC1	nt	22.2	nt	20.6µM*	nt	20.6µM*
c1ccc(OCCOc2cccc3cccnc23)cc1	-24.3%	-22.6	2.7%	-15.1%	-13.2%	-28.1%
COc1cccc(N2C(=O)c3ccccc3C2=O)c1	nt	nt	-12.0%	nt	nt	nt
O=C(N/C(=C/c1ccccc1F)C(=O)N1CCCCC1)c1ccccc1	7.5%	0.0	11.7%[0.0935 µM]	7.1%	-59.2%	4.5%
O=C(CSc1nc(-c2cccs2)cc(C(F)(F)F)n1)NCc1ccccc1	23.3%	-3.3	0.0%	?	-21.8%	23.1µM*
CCc1noc(C)c1C(=O)OCC(=O)Nc1nc(-c2ccc(F)c(F)c2)cs1	-10.5%	-79.8*	2.7%	?	-20.8%	14.6µM*
COC(=O)c1cccnc1-n1c(=O)c2cccnc2n(Cc2cccc([N+](=O)[O-])c2)c1=O	4.6%	0.0	5.8%	?	-54.5%	11.6µM*
Cc1cccc(N2CCN(C(c3ccncc3)c3nnnn3C(C)(C)C)CC2)c1C (centres undefined)	0.0%	?	4.7%	-6.3%	-6.3%	18.4µM*
C=CCSC1=C(C#N)C(c2ccccc2Cl)C(C(=O)c2cccs2)C(O)(C(F)(F)F)N1 (centres undefined)	?	10.4	-5.5%	?	-38.7%	16.4µM*
CCCn1cc(S(=O)(=O)c2ccc(CC)cc2)c(=O)c2cc(F)c(N3CCN(C)CC3)cc21	-12.2%	nt	2.5%	16.4µM*	6.0%	25.9µM*
